# DAX1 inh-1 – DAX1 (NR0B1) inhibitors, primary screen, cell-based, HEK293, Gal4-DAX1, luciferase luminescence | HEK293 Gal4-DAX1 luciferase reporter | Nuclear receptor subfamily 0 group B member 1 (Homo sapiens), P51843 | inhibition, % at 6.75 µM | actives 0.99% (n = 340,000);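 active means inhibition above the mean over all tested compounds plus 3 SD, cut at about 4.2% in these data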;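 further: 0% = DAX1-transfected cells with DMSO and 100% = empty-vector control cells with DMSO; inhibition shows as a rise in luminescence from relieved DAX1 repression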
# Target sequence (P51843 207-470 limits assumed): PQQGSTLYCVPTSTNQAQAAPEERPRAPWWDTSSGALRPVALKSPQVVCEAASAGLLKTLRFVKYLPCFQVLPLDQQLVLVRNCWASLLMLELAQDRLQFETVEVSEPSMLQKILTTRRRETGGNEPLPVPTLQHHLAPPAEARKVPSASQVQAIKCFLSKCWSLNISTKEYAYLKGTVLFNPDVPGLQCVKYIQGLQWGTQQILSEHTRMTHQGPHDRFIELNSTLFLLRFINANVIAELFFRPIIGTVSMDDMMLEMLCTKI
# DAX1 inh-2 – DAX1 (NR0B1) inhibitors on StAR promoter, primary screen, cell-based, luminescence, SF-1 (NR5A1), full-length DAX-1 | HEK293T StAR-luciferase reporter, SF-1/DAX-1 repression relief | inhibition, % at 6.8 µM | AID 652010, 2013 | actives 1.1% (n = 370,000);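 active means inhibition above the mean over all tested compounds plus 3 SD, cut at about 3.6% in these data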;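 further: 0% = DAX-1 cells with DMSO and 100% = cells lacking DAX-1 with DMSO; higher inhibition means more luminescence from relief of DAX-1 repression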
# hcDAF12 agonist – H. contortus DAF-12 nuclear receptor activators, primary screen, cell-based, luminescence, HEK293, lit1-tk-luc reporter | HEK293 hcDAF-12 lit1-tk-luc reporter; 0% DMSO, 100% Δ7-dafachronic acid | activation, % at 6.8 µM | actives 1.4% (n = 370,000) | AID 652067, 2013;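 active means activation above the mean of all tested compounds plus 3 SD, cut at about 5.5% in these data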;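 further: 100% = response to 3 µM Δ7-dafachronic acid high control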
# ssDAF12 agonist – S. stercoralis DAF-12 nuclear receptor activators, primary screen, cell-based, luminescence, HEK293, GRIP1 co-expression, lit1-tk-luc | Nuclear hormone receptor DAF-12 (Strongyloides stercoralis) | HEK293 ssDAF-12/GRIP1 lit1-tk-luc reporter; % of 3 µM dafachronic acid response | activation, % at 6.8 µM | actives 1% (n = 370,000);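 active means activation above the mean over all tested compounds plus 3 SD, cut at about 0.9% in these data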;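 further: 0% = DMSO-only wells and 100% = 3 µM delta7-dafachronic acid wells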
# hgDAF12 agonist – H. glycines DAF-12 receptor agonists, primary screen, cell-based, luminescence, HEK293, GAL4 fusion, UAS-luciferase | Nuclear hormone receptor DAF-12 (Heterodera glycines), GAL4 fusion | HEK293 GAL4-hgDAF12 UAS-luciferase reporter, agonist luminescence; normalized to butyrate control | activation, % at 6.8 µM | actives 1.8% (n = 370,000) | AID 687014, 2013;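 active means activation above a cutoff set at the mean of all screened compounds plus 3 SD, cut at about 10% in these data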;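 further: 0% = DMSO wells and 100% = sodium butyrate wells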
# * hit, by the source's call; . = no result given. Shown are actives, neighbours in structure and some others; about 4.1% of the full set was active somewhere.
SMILES,DAX1 inh-1,DAX1 inh-2,hcDAF12 agonist,ssDAF12 agonist,hgDAF12 agonist
Cc1ccc(NC(=O)c2cc(N3C(=O)C=CC3=O)ccc2Cl)cc1C,-0.7,0.2,1.2,0.3,10.7*
CCc1ccc(N2C(=O)CC(Cn3nc(C)cc3C)C2=O)cc1 (centres undefined),5.1*,-0.3,0.3,-0.8,-0.4
COC(=O)[C@]12C[C@H](CC(=O)NCc3ccc(OC)c(OC)c3)C(=O)N(CCc3ccc(OC)c(OC)c3)C1=C[C@H](C1CCCC1)O[C@@H]2C,.,-1.6,-2.5,-1.4,-1.4
Cc1ccc(Cn2cc(COC(=O)N3CCOCC3)nn2)cc1,.,-0.4,-0.9,0.6,5.8
O=C(Nc1ccccn1)c1ccccc1,2.1,3.9*,1.4,-0.7,8.1
Cc1cccc(NC(=O)CSc2nc(=O)n3ccccc3n2)c1C,1.1,-1.3,1.0,-0.9,-0.4
CC(=O)Nc1cc2c(cc1Cl)-c1ccccc1C2O (centres undefined),1.6,-0.6,5.9*,-0.1,2.9
COc1ccc(NC(=O)c2cc(-c3cccc(OC)c3)on2)cc1,-0.1,-0.1,-0.4,-0.3,-2.1
CC(C)(C)c1ccc(C#C[C@@H]2C=C[C@@H](O)[C@@H](CO)O2)cc1,.,1.4,-0.9,-1.1,0.2
CCC1NC(=O)c2cc3ccccc3cc2-n2c1nc1cc(F)ccc1c2=O (centres undefined),-0.8,-0.1,0.2,-0.4,-3.9
COC(=O)[C@]12C[C@H](CC(=O)NCCCCc3ccccc3)C(=O)N(CCC3=CCCCC3)C1=C[C@H](C(C)C)O[C@@H]2C1CC1,.,0.4,-3.1,-1.4,2.7
Cc1ccc(S(=O)(=O)N(C)CC(=O)NNC(=O)CCS(=O)(=O)c2ccccc2)cc1,0.2,0.0,-0.8,-1.5,0.7
NS(=O)(=O)c1ccc(CNC(=O)/C=C/c2ccccc2[N+](=O)[O-])cc1,4.4*,-0.5,3.4,-1.0,-3.5
O=C(NC1CCCC1)C1C(c2ccc(C(F)(F)F)cc2)=Nc2ccccc2N1C(=O)c1ccccc1 (centres undefined),.,3.6*,5.7*,0.8,5.2
Cc1ccc(-c2nc3ncccn3c2NC(=O)c2cccc(C)c2)cc1,.,0.1,-2.0,-1.3,0.9
Cc1ccc(NC(=O)c2cc(N(C)C)ccc2[P+](=O)O)cc1,1.2,3.7*,5.7*,-0.5,11.0*
Oc1ccc2ccccc2c1CNc1ccc2ccccc2c1,0.1,-0.2,3.8,-0.4,3.3
C=C(C)CSc1nc2ncccc2[nH]1,1.3,0.1,-1.2,-1.4,-1.6
NS(=O)(=O)c1ccc(CCNC(=O)CSc2nc3ccsc3c(=O)n2CCCCCC(=O)O)cc1,1.6,-0.5,1.8,-0.6,1.3
O=C(Nc1cccc(F)c1)O[C@@H]1CC[C@@]23CCCN2C(=O)CCC[C@H]3C1,.,.,-0.8,-1.7,0.1
COC(=O)c1cc2c(c3c4ccccc4n(S(=O)(=O)c4ccc(OC)cc4)c13)C(=O)N(C)C2,.,-1.2,2.9,0.4,0.2
COC(=O)C1=CN(c2ccc(OC)cc2)C(N)=C(C#N)C1c1ccccc1F (centres undefined),.,3.8*,-0.6,-1.6,0.6
c1coc(-c2nnc(-c3ccc4c(c3)OCO4)o2)c1,.,3.7*,3.5,-0.3,12.8*
COc1ccc(C2CC(c3cccc(C)c3)n3ncnc3N2)cc1 (centres undefined),1.1,-0.5,-0.8,-1.0,0.3
Cc1c(CCC(=O)NCC(=O)O)c(=O)oc2cc3occ(-c4ccccc4)c3cc12,-1.8,0.7,-2.1,-0.6,-2.5
O=C(N/N=C/c1cccs1)c1cc(-c2ccc3ccccc3c2)n[nH]1,1.8,1.3,2.2,-0.2,11.1*
Cc1ccc(S(=O)(=O)N2C[C@]3(O)C[C@@H]4C(=O)N(c5ccccc5)C(=O)[C@@H]4C[C@]3(OC(=O)NCc3ccccc3)C2)cc1,1.3,0.7,-0.4,-0.3,0.9

# Screening data (PubChem BioAssay)
